Assay outcomes (PubChem)
ERK EGF inh: EGF-driven ERK pathway inhibition; HEK293-V1b, EGF-stimulated phospho-ERK AlphaScreen; Potency, µM (series often up to 11.5 µM), for the others: at the top dose activity change, negative = inhibition, actives largely listed as inhibitors; 130,000 tested, 0.41% active; AID 1454; active means well fitted inhibition curve with a large enough effect;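 further: plate controls were stimulated vehicle wells for no effect and unstimulated vehicle basal for full effect; nearly all actives have a fitted effect of over 55% in size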
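Compounds are titrated over HEK293-V1b cells kept overnight in 1% FBS. After 30 min at 37C, EGF (25 nM final) triggers ERK phosphorylation for 5 min, measured by AlphaScreen in lysates.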
* marks the source's active call; other numbers are inactive results; ! = not active in a repeat; [ ] = remark or other dose. This is one part of a sample in which hits are shown more often than they occur. Potency means the concentration at half of the fitted maximal effect.

SMILES	ERK EGF inh
COC(=O)[C@@]1(Cc2ccc(OC)cc2)[C@@H]2[C@@H](CC(=O)[C@H]2CC(=O)C(=O)N(C)C)CN1C(=O)c1ccccc1	-2.4%
C=CCOC(=O)C1(C(NC(=O)OC)c2ccccc2)C(=O)Cc2ccccc21 (stereo unspecified)	4.8%
O=C(N/N=C/c1ccco1)c1ccccc1OCc1ccc(Br)cc1	-0.5%
CC#CCOC(=O)C1=CCCN(C)C1	2.1%
CO[C@@H]1c2cc(F)ccc2/C(=C\CCOC(=O)C/C=C/c2ccccc2)[C@H]1C	-17.3%
CCCCCCCCCCCCC/C=C/[C@@H](O)C(CO)NC(C)=O (stereo partly specified)	-1.1%
C=CCOC(=O)N[C@H](c1ccccc1)C(C(C)=O)C(C)=O	-8.6%
CCN(CC)Cc1c(O)ccc2c1O/C(=C\C=C\c1ccccc1)C2=O	-9.2%[57.5 µM]
COc1ccccc1CN1CCCC2(CCN(C(=O)c3cnccn3)CC2)C1	-13.5%
CCc1ccc(/C=C2\Oc3cc(OS(C)(=O)=O)ccc3C2=O)cc1	4.2%
C/C=C(\C)[C@H](O)C[Si](C)(C)c1ccccc1	4.0%
CN(C)C(=O)c1ccc(-c2nccc(NCc3cccnc3)n2)cc1	36.9%
COC(=O)C1=C(C)NC(C)=C([N+](=O)[O-])[C@@H]1c1ccccc1C(F)(F)F	-7.1%
CCC(/C=C/C(C)C1CCC2C3CCC4=CC(=O)CC[C@@]4(C)C3CC[C@@]12C)C(C)C (stereo partly specified)	24.3%
Cc1c(NC2=CC(=O)CC(C)(C)C2)ccc([N+](=O)[O-])c1C	-3.9%
O=C1C=C(O)c2c(O)cccc2C1=O	-7.5%[57.5 µM]
CN(C(=O)COC(=O)c1ccc2c(c1)OCCO2)c1ccccc1	-13.0%
Nc1c(O)ccc2c1C(=O)c1ccccc1C2=O	28.2µM*
CS(=O)(=O)Oc1ccc2c(c1)O/C(=C\C=C\c1ccccc1)C2=O	7.94µM*
C=C1C(=O)C=C2CN(C(=O)c3ccccc3)[C@@](Cc3ccc(OC)cc3)(C(=O)OC)[C@@H]12	12.6µM*
CCCCCCCC/C=C\CCCCCCCCOC[C@H](COP(=O)([O-])OCC[N+](C)(C)C)OC(C)=O	-4.8%
O=C(Nc1cccc(F)c1)N1CC2(CCN(C(=O)c3ccco3)CC2)C1	12.6%
CCN1/C(=C/C(C)=C/c2sc3ccccc3[n+]2CC)Sc2ccccc21	17.8µM*
COc1ccc2c(c1)O[C@@H](c1ccc3c(c1)OCO3)[C@H](OC(=O)N[C@H]1CCCc3ccccc31)C2=O	4.4%
CC(=O)c1ccc(NC(=O)COC(=O)c2ccccc2N=Nc2ccc(N(C)C)cc2)cc1	28.1%
SMILES	ERK EGF inh
COC(=O)[C@H](COC(C)(C)C)NC(=O)O[C@H]1C(=O)c2cc(OC)ccc2O[C@@H]1c1ccc(OC)c(Br)c1	-4.2%
C[N+]1(C)C2CCC1CC(OC(=O)C(O)c1ccccc1)C2 (stereo unspecified)	9.9%
COc1ccc(/C=C2\SC(=O)N(CC(=O)NCCC(C)C)C2=O)cc1OC	1.5%[57.5 µM]
COc1ccc(NC(=O)Nc2cnccn2)cc1	2.5%[57.5 µM]
O=c1cc(-c2ccc(O)cc2)oc2cc(O)ccc12	-6.5%
COc1ccc(Nc2c(C)cccc2C)cc1	4.7%
COc1ccc(Nc2ccnc(Nc3ccc(OC)cc3)n2)cc1	35.5µM*
Oc1cc2c(cc1O)C1c3ccc(O)c(O)c3OCC1(O)C2 (stereo unspecified)	11.2µM*!
Nc1ccc(N=Nc2ccccc2)c(N)n1	3.2%[57.5 µM]
C/C=C/C1=CC2=CC(=O)C(C)(OC(=O)c3c(C)cc(O)cc3O)C(=O)C2=CO1 (stereo unspecified)	0.5%
Cc1c(C)n(CC(O)CNCCO)c2ccccc12 (stereo unspecified)	4.2%
N#C/C(=N\Nc1ccccc1[N+](=O)[O-])C(=N)N1CCCCC1	5.8%
Cc1cc(=O)c2c(O)c3c(O)cc(=O)c4c3c3c(cc(O)c1c23)C(C)(C)C=4O	-14.5%
Cc1[nH]n(-c2ccc([N+](=O)[O-])cc2)c(=O)c1/C=N/N1CCOCC1	8.4%
Cc1c(C)n(CC(O)CNc2ccccc2)c2ccccc12 (stereo unspecified)	6.2%
Cc1ccc(/C=N/NC(=O)c2ccccc2OCc2cccc(Br)c2)o1	22.4µM*
N[C@H](C(=O)O)c1ccc(C(=O)O)cc1	-3.3%
COc1ccc2c(c1O)C(=O)c1ccccc1C2=O	-7.7%[57.5 µM]
COC(=O)NC(/C=C/c1ccccc1)C(C(C)=O)C(=O)OC (stereo unspecified)	0.0%
COC(=O)[C@@]1(Cc2ccc(OC)cc2)[C@@H]2C(=CC(=O)[C@H]2CC(=O)C(=O)N2CCCC2)CN1C(=O)c1ccccc1	-5.5%
O=S(=O)(O)c1ccc(N=Nc2ccccc2)cc1	-2.5%[57.5 µM]
COc1ccc(/C=C2/SC(=O)N(CC(=O)NCCC(C)C)C2=O)cc1OC	-7.3%
Nc1ccc(N=Nc2ccccc2)c2ccccc12	17.8µM*
COC(=O)c1ccccc1NC(=O)COC(=O)[C@H](C)NC(N)=O	1.1%[57.5 µM]
CC(C)=CCC/C(C)=C/CC/C(C)=C/CSCC(=O)O	14.9%
SMILES	ERK EGF inh
COC(=O)c1ccccc1NC(=O)COC(=O)c1ccccc1N=Nc1ccc(N(C)C)cc1	14.1µM*
CCN1/C(=C\C(=S)Nc2ccccc2)Sc2ccccc21	4.9%
CCN1/C(=C\C=C(C(C)=O)C(C)=O)Sc2ccccc21	2.1%
O=c1cc(O)c2ccc(O)cc2o1	-8.8%[57.5 µM]
CN(C(=O)COC(=O)c1n[nH]c2ccccc12)c1ccccc1	-9.1%
Cc1ccc(-n2[nH]c(C)c(/C=N/Nc3ccc([N+](=O)[O-])cc3[N+](=O)[O-])c2=O)cc1C	15.8µM*
CC1=C/C(=N\Nc2ccccc2[N+](=O)[O-])CC(C)(C)C1	12.6µM*
COc1ccc(CCN=Cc2c(C)[nH]n(-c3ccc([N+](=O)[O-])cc3)c2=O)cc1OC	-6.6%
CN(C)c1ccc(N=Nc2ccccc2C(=O)OCC(=O)N(C)c2ccccc2)cc1	10µM*
COC(=O)/C(Cc1cc(Br)c(OC)c(Br)c1O)=N/O	-3.4%
O=C(c1cnccn1)N1CCC[C@@]2(CCN(Cc3cc(C(F)(F)F)cc(C(F)(F)F)c3)C2)C1	-4.5%
C[C@H]1OC(=O)CC[C@@H]2[C@]1(C)CCC1[C@@]2(C)CC[C@@]2(C)C3CC(C)(C)CC[C@]3(CO)CC[C@]12C (stereo partly specified)	-5.3%
CC(C)[C@@H](CC(=O)N[C@@H]1CCCC[C@H]1C(=O)N[C@H](CC(=O)N[C@@H](CCC(=O)O)CC(=O)O)Cc1c[nH]c2ccccc12)NC(=O)C[C@H](Cc1ccccc1)NC(=O)[C@@H]1CNCC[C@H]1N	4.0%
CCN(CC)CCCC(C)n1c(-c2ccccc2)nc2c(NC3CCCCC3)nc(C)nc21 (stereo unspecified)	4.8%
CC(C)CN1CC[C@@]2(CCCN(C(=O)c3cc(C(F)(F)F)cc(C(F)(F)F)c3)C2)C1	-4.2%
COc1ccc(/C=C2\SC(=O)N(CC(=O)NNC(=O)c3ccccc3O)C2=O)cc1OC	12.6µM*
CC(=O)NCCNc1nc(-c2ccccc2C(F)(F)F)nc2ccccc12	14.7%
OC(CNCCC1C=Nc2ccccc21)Cn1c2ccc(Cl)cc2c2cc(Cl)ccc21 (stereo unspecified)	22.4µM*
COc1ccc(Oc2ncc3nc(-c4ccccc4)c(=O)n(Cc4cccs4)c3n2)cc1	4.8%
O=C(Nc1cccc(F)c1)N1CCCC2(CCN(S(=O)(=O)c3ccccc3)CC2)C1	6.3%
COC(=O)[C@@]1(Cc2ccc(OC)cc2)[C@H]2c3cc(C(=O)N(C)C)n(CCc4c[nH]c5ccc(O)cc45)c3C[C@H]2CN1C(=O)c1ccccc1	-6.5%
O=C(N/N=C/c1cccnc1)c1ccccc1OCc1cccc(Br)c1	1.4%
